This is an account of results in ChEMBL document CHEMBL3988442, “University of Dundee, Small-Polar-MMV Screening Library” (2021).

Each structure is given as a SMILES string. For some assays here: Entries with a potency or affinity are not part of this list.

Holding throughout (set-up): scale not given: direction of the effect not stated beside the values
Assay [1] has as its target Protein translocase subunit SecA (Escherichia coli (strain K12)) (UniProt P10408). In words: Assay to Identify E. coli SecA ATPase Inhibitors. The assay is classed as functional. Conditions: 30 µM.
The target of assay [2] is T1, Ubiquitin-activating enzyme e1, putative (Leishmania donovani (strain BPK282A1)) (UniProt E9BSI1).
T1 sequence (whole entry): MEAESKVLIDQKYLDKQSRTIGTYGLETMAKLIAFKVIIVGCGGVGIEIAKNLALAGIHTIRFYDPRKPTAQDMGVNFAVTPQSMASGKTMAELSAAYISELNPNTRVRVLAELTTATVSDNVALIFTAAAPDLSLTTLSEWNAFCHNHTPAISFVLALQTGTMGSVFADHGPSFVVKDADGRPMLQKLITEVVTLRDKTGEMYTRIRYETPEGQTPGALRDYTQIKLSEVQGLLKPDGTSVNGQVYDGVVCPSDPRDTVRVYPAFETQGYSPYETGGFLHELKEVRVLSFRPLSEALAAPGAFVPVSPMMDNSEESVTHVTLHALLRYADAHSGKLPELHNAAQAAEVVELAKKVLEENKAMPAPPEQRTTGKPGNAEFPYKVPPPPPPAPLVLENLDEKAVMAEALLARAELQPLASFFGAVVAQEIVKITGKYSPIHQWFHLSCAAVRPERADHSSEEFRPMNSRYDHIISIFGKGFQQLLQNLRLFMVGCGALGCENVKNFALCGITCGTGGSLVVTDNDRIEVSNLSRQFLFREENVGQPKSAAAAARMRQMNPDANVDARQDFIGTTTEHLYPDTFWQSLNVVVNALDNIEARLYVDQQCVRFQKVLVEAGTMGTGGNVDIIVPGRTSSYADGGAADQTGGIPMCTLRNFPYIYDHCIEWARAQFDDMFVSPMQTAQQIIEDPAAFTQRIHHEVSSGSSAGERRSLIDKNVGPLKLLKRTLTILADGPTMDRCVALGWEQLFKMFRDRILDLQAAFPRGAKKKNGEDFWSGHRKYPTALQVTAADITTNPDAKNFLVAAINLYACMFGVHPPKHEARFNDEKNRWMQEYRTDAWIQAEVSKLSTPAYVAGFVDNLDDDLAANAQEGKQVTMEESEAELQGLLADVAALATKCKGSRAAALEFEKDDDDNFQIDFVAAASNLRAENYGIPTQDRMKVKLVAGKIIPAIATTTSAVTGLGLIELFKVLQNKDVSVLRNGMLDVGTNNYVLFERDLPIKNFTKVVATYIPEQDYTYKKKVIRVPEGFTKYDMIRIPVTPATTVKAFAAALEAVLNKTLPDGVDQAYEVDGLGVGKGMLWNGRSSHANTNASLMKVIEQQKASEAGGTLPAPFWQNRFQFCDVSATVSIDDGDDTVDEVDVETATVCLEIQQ
In words: Leishmania donovani Ubiquitin Activating Enzyme (LdE1). It is filed as functional. The note with it: 30 µM.

Assay [3] addresses AMP-activated protein kinase, AMPK (Homo sapiens) (UniProt P54646+O43741+P54619+Q9UGJ0+Q9Y478+Q13131+Q9UGI9). In words: AMP-dependent Kinase enzyme assay. An in vitro enzyme assay that detects ADP turnover that is directly proportional to AMPK activity. This uses naive AMPK that is activated during the assay with MK-8722. It is filed as functional. Conditions: 30 µM.
Assay [4] concerns the target Sialic acid-binding Ig-like lectin 9 (Homo sapiens) (UniProt Q9Y336). In words: Hs-Siglec9 ALPHAscreen SOP 20170721. Conditions: 10 µM. A general note: In Alpha technology, singlet oxygen from a donor bead excites a nearby acceptor bead.
The test system of a further assay is Trypanosoma cruzi. In words: Trypanosoma cruzi phosphomannomutase and mannose-1-phosphate guanylyltransferase assay. It is filed as functional. The note with it: 10 µM.
The target in assay [5] is T2, Arginase-2, mitochondrial (Homo sapiens) (UniProt P78540).
T2 sequence (whole entry): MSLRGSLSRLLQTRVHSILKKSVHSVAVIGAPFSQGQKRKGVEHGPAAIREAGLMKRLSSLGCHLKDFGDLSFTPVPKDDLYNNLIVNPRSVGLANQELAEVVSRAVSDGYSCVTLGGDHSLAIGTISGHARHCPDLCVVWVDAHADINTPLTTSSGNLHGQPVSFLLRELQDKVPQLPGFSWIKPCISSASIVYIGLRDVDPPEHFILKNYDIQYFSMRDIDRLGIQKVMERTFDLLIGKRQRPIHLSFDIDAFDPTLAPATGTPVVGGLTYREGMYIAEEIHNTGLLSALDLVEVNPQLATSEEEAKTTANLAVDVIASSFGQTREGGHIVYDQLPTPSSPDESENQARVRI
In words: in vitro enzyme assay to detect the production of urea directly proportional to the activity of Arginase II. Note: in the data most compounds retested in dose-response had high values. The assay is classed as functional. Conditions: 33.3 µM.

The target of assay [6] is T3, Proteasome subunit beta (Trypanosoma cruzi) (UniProt O96673).
T3 sequence (whole entry): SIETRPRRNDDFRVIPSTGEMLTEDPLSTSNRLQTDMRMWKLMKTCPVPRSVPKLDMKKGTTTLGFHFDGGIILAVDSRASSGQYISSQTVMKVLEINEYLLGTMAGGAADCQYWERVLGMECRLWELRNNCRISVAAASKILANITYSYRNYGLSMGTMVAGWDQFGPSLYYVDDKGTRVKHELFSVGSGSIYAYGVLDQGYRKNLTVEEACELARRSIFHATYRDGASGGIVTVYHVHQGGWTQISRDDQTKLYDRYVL
In words: Trypanosoma cruzi proteasome chymotrypsin-like activity (TcProtChymo) assay. Note: in the data most compounds retested in dose-response had high values. It is filed as functional. Conditions: 9.37 µM.

A further assay is filed under the species Homo sapiens. In words: To identify inhibition of the IFN signalling (Jak-Stat) pathway via expression of an eGFP reporter gene under the control of an IFN-stimulated response element (ISRE) containing MxA promoter. It is filed as functional. The note with it: 30 µM. For orientation: Reporter assays use an easily measured gene product as a stand-in for the process of interest.

The target of assay [7] is T4, Tyrosyl-tRNA synthetase, putative (Trypanosoma cruzi (strain CL Brener)) (UniProt Q4DSP6).
T4 sequence (whole entry): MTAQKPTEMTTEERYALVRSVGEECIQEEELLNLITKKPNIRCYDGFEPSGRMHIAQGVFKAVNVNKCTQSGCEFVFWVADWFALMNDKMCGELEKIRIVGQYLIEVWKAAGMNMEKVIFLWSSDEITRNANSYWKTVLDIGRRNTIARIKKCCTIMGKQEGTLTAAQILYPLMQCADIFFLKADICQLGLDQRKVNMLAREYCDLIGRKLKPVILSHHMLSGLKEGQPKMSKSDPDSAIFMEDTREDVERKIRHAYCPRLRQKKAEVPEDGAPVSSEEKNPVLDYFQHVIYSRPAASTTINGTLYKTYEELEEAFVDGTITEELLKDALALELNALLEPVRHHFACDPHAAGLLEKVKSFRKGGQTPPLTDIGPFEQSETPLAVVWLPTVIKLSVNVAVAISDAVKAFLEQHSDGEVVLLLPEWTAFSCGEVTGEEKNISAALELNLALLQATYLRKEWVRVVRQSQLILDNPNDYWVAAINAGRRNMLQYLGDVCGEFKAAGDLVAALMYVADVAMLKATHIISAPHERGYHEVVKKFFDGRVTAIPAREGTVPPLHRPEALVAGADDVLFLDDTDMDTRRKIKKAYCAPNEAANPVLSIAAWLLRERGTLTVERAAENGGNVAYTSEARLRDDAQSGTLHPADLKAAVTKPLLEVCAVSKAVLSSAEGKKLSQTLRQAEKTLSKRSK
In words: Trypanosoma cruzi tyrosyl tRNA synthetase (TcYRS) _High Tyrosine SOP. Note: in the data most compounds retested in dose-response had high values. The assay is classed as functional. Conditions: 30 µM.

Assay [8] concerns the target T4, Tyrosyl-tRNA synthetase, putative (Trypanosoma cruzi (strain CL Brener)). In words: Trypanosoma cruzi tyrosyl tRNA synthetase (TcYRS) SOP. The assay is classed as functional. Conditions: 30 µM.
Assay [9] deals with Chromo domain-containing protein 1 (Saccharomyces cerevisiae (strain ATCC 204508 / S288c) (Baker's yeast)) (UniProt P32657). In words: ScCHD-1 Enzyme Inhibition Assay. Note: in the data most compounds retested in dose-response had high values. It is filed as functional. The note with it: 30 µM.
Chromo domain-containing protein 1 (Saccharomyces cerevisiae (strain ATCC 204508 / S288c) (Baker's yeast)), sequence (P32657 whole entry, the tested form may be a part): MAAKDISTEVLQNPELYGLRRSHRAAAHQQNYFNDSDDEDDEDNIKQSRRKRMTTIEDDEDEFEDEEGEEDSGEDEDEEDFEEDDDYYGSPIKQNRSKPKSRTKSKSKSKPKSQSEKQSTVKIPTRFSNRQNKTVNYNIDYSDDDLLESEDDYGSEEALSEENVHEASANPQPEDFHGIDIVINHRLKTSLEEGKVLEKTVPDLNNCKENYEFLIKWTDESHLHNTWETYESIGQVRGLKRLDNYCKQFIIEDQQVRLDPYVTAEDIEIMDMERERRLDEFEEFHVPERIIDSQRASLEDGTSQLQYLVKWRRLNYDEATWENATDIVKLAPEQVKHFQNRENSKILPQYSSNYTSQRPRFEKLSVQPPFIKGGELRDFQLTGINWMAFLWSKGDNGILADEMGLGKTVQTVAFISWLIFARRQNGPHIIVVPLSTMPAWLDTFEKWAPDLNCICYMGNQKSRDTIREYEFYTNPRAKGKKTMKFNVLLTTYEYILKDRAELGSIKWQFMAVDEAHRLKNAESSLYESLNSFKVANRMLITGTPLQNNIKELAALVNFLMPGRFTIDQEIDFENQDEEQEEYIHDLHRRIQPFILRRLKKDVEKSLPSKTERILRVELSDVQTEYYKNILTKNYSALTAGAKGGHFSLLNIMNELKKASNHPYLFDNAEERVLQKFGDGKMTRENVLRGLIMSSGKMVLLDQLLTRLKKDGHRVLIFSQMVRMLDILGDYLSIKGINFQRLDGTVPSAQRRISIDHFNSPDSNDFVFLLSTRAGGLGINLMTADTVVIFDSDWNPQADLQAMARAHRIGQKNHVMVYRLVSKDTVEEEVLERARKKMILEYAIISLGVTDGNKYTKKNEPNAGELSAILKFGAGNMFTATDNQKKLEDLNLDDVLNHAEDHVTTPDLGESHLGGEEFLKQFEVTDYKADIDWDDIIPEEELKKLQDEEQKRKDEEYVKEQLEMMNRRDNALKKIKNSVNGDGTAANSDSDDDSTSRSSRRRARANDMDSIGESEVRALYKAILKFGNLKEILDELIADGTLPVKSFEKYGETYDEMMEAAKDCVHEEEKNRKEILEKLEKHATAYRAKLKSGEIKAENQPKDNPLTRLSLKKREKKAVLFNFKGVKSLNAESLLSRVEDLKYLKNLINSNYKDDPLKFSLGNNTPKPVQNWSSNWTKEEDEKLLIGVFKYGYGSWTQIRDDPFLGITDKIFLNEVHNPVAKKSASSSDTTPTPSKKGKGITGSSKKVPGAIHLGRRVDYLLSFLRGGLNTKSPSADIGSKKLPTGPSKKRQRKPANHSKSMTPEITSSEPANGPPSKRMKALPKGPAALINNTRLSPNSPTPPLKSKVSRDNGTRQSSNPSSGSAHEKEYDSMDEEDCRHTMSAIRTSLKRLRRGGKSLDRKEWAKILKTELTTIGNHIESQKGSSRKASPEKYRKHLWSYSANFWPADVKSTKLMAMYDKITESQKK

Sialic acid-binding Ig-like lectin 9 (Homo sapiens), sequence (Q9Y336 whole entry): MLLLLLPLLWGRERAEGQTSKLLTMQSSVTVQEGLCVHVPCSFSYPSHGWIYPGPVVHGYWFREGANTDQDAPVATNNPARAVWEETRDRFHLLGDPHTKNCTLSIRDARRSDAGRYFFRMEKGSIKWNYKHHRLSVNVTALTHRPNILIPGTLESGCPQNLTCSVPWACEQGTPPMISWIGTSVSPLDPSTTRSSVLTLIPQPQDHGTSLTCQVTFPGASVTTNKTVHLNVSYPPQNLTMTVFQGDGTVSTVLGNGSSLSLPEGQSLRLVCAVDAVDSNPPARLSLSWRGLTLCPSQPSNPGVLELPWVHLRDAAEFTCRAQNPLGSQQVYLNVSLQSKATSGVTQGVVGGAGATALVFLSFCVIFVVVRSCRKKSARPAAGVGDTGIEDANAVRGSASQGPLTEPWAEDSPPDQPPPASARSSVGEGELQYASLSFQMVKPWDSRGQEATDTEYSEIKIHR
Protein translocase subunit SecA (Escherichia coli (strain K12)), sequence (P10408 whole entry): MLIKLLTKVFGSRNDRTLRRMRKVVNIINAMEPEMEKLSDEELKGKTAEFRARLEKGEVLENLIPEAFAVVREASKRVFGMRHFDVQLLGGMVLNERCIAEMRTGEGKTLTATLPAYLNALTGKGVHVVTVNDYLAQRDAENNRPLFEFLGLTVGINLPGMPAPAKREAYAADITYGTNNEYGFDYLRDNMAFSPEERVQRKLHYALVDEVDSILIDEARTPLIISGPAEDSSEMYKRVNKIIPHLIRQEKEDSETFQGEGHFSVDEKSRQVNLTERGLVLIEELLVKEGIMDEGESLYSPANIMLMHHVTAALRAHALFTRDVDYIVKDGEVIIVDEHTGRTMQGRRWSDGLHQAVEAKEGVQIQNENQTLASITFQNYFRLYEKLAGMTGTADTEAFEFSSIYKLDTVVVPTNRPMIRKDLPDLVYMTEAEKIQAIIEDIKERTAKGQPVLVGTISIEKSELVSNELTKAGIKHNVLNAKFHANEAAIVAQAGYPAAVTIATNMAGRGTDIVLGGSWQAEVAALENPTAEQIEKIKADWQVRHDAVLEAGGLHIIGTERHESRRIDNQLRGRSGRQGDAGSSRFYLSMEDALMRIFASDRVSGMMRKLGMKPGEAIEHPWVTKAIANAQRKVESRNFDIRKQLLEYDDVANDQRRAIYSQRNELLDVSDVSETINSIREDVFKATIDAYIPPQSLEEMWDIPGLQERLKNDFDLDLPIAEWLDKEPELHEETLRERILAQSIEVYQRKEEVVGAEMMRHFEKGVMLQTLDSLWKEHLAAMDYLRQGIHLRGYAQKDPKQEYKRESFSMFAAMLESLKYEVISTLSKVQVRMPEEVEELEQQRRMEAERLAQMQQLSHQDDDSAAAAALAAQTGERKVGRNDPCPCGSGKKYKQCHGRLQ

`Cc1cnn(C2CN(CC(O)c3ccc(F)cc3)C2)c1` (stereo not given): the Percent Effect in assay [1] is 1.74%; in [2], -2.67%; in assay [3], -7.34%; in assay [4] it was 3.97%; with Trypanosoma cruzi, 2.82%; in assay [5], 8.33%. In addition, the Percent Effect in assay [6] came to 3.31%; in the assay listed under Homo sapiens, 17.9%; in assay [7], 6.01%; in assay [8], 13.6%; in [9], 105%.
Take `Cc1cccc(OCCNC(=O)CN2CCCC2Cn2cccn2)c1` (stereo not given): the Percent Effect was -2.54% in assay [1]; -5.26% in [2]; -4.16% in assay [3]; 6.34% in assay [4]; 4.95% with Trypanosoma cruzi; -4.32% in assay [5]. Besides, the Percent Effect was -0.931% in [6]; -9.42% in the assay filed under Homo sapiens; 5.42% in assay [7]; 11.1% in assay [8]; -3.56% in [9].
Regarding `Cn1cc(CCNC(=O)CCc2ccc3c(c2)OCO3)cn1`, the Percent Effect in assay [1] is -0.341%; in assay [2], 16.2%; in assay [3] it was 0.891%; in [4], 13.4%; in the assay with Trypanosoma cruzi it was -9.75%; in [5] it was 3.88%. Besides, the Percent Effect in assay [6] is 13.3%; in the assay filed under Homo sapiens, 8.13%; in assay [7] it was 1.98%; in assay [8] it was 13.4%; in [9] it was -6.68%.
For `COc1ccc(OCc2cc(C(=O)N3CCN[C@H](C)C3)n[nH]2)c(Cl)c1`, the Percent Effect is -0.706% in assay [1]; 5.41% in assay [2]; 0.0243% in assay [3]; -0.0327% in assay [4]; -4.63% with Trypanosoma cruzi; 2.86% in assay [5]. Also, the Percent Effect in assay [6] is 14.5%; in the assay filed under Homo sapiens, 5.15%; in [7], 2.65%; in [8], 9.76%; in [9], -3.55%.
For the compound `Cc1nccnc1N1CCC2(CCCN(C3CCOCC3)C2=O)C1` (stereo not given), the Percent Effect in assay [1] is -7.49%; in [2], -2.74%; in [3], 0.961%; in [4], -4.09%; with Trypanosoma cruzi it was -5.56%; in assay [5], 0%. Besides, the Percent Effect in assay [6] is -1.63%; in the assay listed under Homo sapiens, 27.4%; in assay [7], 0%; in [8], -3.7%; in [9] it was 0.0613%.
Turning to `CC(C)N1CC(C(=O)NCCc2csc(-c3ccncc3)n2)CC1=O` (stereo not given), the Percent Effect was -0.366% in assay [1]; 20.8% in assay [2]; 5.98% in assay [3]; -0.897% in [4]; 2.26% in the assay with Trypanosoma cruzi; -11% in [5]. Further, the Percent Effect in assay [6] is 14.3%; in the assay listed under Homo sapiens it was 21%; in [7], 6.45%; in [8], 16.1%; in assay [9] it was -6.34%.
For `CCCN(Cc1ccccc1)Cn1nc(C)c2c(C)onc2c1=O`, the Percent Effect was -7% in assay [1]; 10.8% in assay [2]; -10.2% in [3]; 25.6% in assay [4]; 4.62% in the assay with Trypanosoma cruzi; -4.81% in assay [5]. Besides, the Percent Effect is 1.98% in assay [6]; 8.04% in the assay filed under Homo sapiens; 5.42% in assay [7]; 18.5% in assay [8]; -13.4% in [9].
For `O=C(C1CCC1)N1CCC2(COCc3cnc(N4CCOCC4)nc32)C1` (stereo not given), the Percent Effect was 2.09% in assay [1]; 13.3% in assay [2]; -2.58% in assay [3]; -6.19% in assay [4]; 0.772% in the assay on Trypanosoma cruzi; -59.7% in assay [5]. Besides, the Percent Effect in assay [6] is 9.23%; in the assay filed under Homo sapiens, -2.75%; in assay [7], 2.08%; in assay [8] it was 12.5%; in assay [9], -9.27%.
With `CC(C)NC(=O)CS(=O)(=O)Cc1cc(Cl)c2c(c1)OCCO2`, the Percent Effect in assay [1] was -2.36%; in assay [2], 20.2%; in assay [3], -6.59%; in [4] it was -0.915%; with Trypanosoma cruzi, -0.283%; in [5], -1.52%. The Percent Effect is 0.737% in assay [6]; 13.3% in the assay filed under Homo sapiens; 7.39% in assay [7]; 24.1% in assay [8]; -5.39% in assay [9].
Take `O=C(c1cccnc1)N1CCCC(c2cc(C(F)F)n3ncnc3n2)C1` (stereo not given): the Percent Effect in assay [1] was -4.9%; in assay [2], 9.46%; in [3], 12.9%; in [4] it was 2%; in the assay on Trypanosoma cruzi it was -5.53%; in assay [5] it was 0.232%. For the same compound, the Percent Effect stood at 7.64% in assay [6]; 8.61% in the assay listed under Homo sapiens; 0% in assay [7]; 6.49% in assay [8]; 9.01% in assay [9].
